A selection: hits, their analogues and other compounds. The true share with any hit is near 3.1%.
BoNT-A LC inh2 = inhibitors of Botulinum neurotoxin A light chain protease; AID 588499; 0.17% of 360,000 active; inhibition, % at 10 µM; multiplex microsphere protease substrate cleavage, flow cytometry; also: plate controls were buffer without enzyme for full effect and enzyme alone for no effect
Anthrax LF inh2 = blocks Bacillus anthracis lethal factor protease; P15917; multiplex microsphere protease cleavage assay, LF; inhibition, % at 10 µM; 0.12% of 360,000 active; AID 588501; also: plate controls were buffer without enzyme for full effect and enzyme alone for no effect
Target sequence (P15917 whole entry, looked up): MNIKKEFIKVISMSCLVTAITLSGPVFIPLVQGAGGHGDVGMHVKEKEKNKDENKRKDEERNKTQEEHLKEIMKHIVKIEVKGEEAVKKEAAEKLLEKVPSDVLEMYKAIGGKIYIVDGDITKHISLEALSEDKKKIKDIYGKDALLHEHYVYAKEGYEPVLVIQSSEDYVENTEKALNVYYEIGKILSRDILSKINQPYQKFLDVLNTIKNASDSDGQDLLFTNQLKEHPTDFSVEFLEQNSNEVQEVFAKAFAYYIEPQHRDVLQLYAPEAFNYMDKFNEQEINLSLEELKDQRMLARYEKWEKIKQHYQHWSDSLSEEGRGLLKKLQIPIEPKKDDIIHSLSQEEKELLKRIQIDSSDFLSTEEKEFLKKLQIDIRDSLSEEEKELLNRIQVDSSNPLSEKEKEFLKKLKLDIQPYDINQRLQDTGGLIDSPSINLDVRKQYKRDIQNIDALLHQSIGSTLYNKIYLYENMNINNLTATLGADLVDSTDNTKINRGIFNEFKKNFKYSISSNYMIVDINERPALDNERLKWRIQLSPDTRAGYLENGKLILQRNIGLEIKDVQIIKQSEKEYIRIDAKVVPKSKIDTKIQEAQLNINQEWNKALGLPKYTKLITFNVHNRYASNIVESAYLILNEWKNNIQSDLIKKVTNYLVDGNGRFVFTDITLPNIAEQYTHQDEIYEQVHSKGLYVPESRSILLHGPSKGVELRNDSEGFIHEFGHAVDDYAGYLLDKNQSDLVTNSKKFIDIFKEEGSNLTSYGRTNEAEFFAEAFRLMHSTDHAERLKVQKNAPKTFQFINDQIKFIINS
Autofluor counter = counter-screen for toxin protease inhibitors: compound fluorescence; AID 624483; fluorescence intensity (test concentration not listed); 3.1% of 360,000 active; compound autofluorescence counterscreen, microsphere flow cytometry; active compounds read high; in the data active = fluorescence intensity above about 16000; inconclusive = no clear call, values can overlap the other calls
BoNT F protease = inhibitors of Botulinum neurotoxin F light chain protease; Multiplex microsphere protease cleavage assay, flow cytometry; 0.22% of 360,000 active; inhibition, % at 10 µM; AID 588497; in the data active = inhibition above about 35%, passing the limit was not always enough; inconclusive = no clear call, values can overlap the other calls; also: plate controls were buffer without enzyme for full effect and enzyme alone for no effect
SSB-PriA inh = inhibitors of Klebsiella pneumoniae PriA binding to SSB C-terminal tail. inhibition, % at 33 µM. AlphaScreen SSBct-PriA binding, biotinylated peptide. 0.6% of 430,000 active; in the data active = inhibition mostly above about 37%, no sharp cut-off; inactive = mostly below about 20%;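 also: plate controls were negative control peptide for no effect and reference peptide for full effect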
The depositor's hits bear a star; i = inactive; ? = inconclusive; · = no result given; + = active, no number. Rule as the data show it, unless noted: active = inhibition above about 30%; inconclusive = no clear call, values can overlap the other calls; inactive = below that.

SMILES	BoNT-A LC inh2	Anthrax LF inh2	Autofluor counter	BoNT F protease	SSB-PriA inh
Cc1ccccc1/C=C/C12NC(=O)CN1c1ccccc1C2(C)C (stereo unspecified)	0	9	3939	?	-1
Cc1cc(=O)n(CC(=O)NC2CCCCC2)cn1	·	·	·	·	-22
O=C(NC1CC(=O)N(c2ccc(F)cc2)C1)c1cccc2ccccc12 (stereo unspecified)	·	·	·	·	-11
CN(Cc1ccccc1)c1oc(COc2ccc(F)cc2)nc1C#N	·	·	·	·	64*
COc1ccccc1N1CCN(/N=C/C=C/c2ccccc2[N+](=O)[O-])CC1	·	·	·	·	+
O=C(/C=C/c1cccc(Cl)c1)NCc1cccs1	-6	0	21424*	-9	-17
Cc1ccc(Oc2coc3cc(OC(=O)c4cccs4)ccc3c2=O)cc1	1	-2	16461*	-4	-26
CC(C)NC(=O)NC(=O)COC(=O)Cc1ccsc1	-1	-2	3194	-5	-7
Cc1cccc(CC(=O)Nc2cc(C)nn2-c2nc(C)cc(=O)[nH]2)c1	·	·	·	·	51*
COc1ccc(CCNS(=O)(=O)c2cccc(C)c2)cc1OC	-2	-2	20544*	-4	-7
CCCN1CCCc2cc(CCNC(=O)C(=O)Nc3ccon3)ccc21	·	·	·	·	56*
COc1ccc(Cl)cc1NC(=O)CSc1nnc(-c2cccc(C)c2)n1N	·	·	·	·	8
Cc1ccc(S(=O)(=O)N(CC(=O)O)Cc2ccccc2)cc1	0	-4	11275	0	13
O=C(NCCCNC(=O)c1ccc(Cl)cc1Cl)c1ccccn1	-1	-6	3610	1	-19
CN(C)S(=O)(=O)c1ccc(S(=O)(=O)NCc2ccc3c(c2)OCO3)cc1	4	2	2948	38*	-8
COC(=O)c1cc(C(=O)Nc2cccc(C)n2)cc([N+](=O)[O-])c1	0	-1	2589	-6	-6
CCOc1cc(C(=O)NCCSC2CCOCC2)cc(OCC)c1OCC	·	·	·	·	-11
O=C(NCc1ccco1)C1CN(C(=O)COc2ccccc2F)C1	·	·	·	·	4
Clc1ccccc1Nc1ncnc2c1nnn2Cc1ccccc1	?	-5	16216*	-2	2
CCOc1ccc2nc(NC(=O)Cc3ccc(S(C)(=O)=O)cc3)sc2c1	·	·	·	·	-3
COc1ccc(-n2nc(N)c3c(=O)oc(N(C)C)nc32)cc1	0	-3	16554*	-2	-10
COC(=O)CCC(O)=C1C(=O)CC(C)(C)CC1=NCc1nc2ccccc2[nH]1	·	·	·	·	2
O=S1(=O)Nc2c(ccc3cccnc23)-c2ccccc21	-3	1	10425	-11	97*
Cc1nnsc1C(=O)NCC1CCN(c2ccccn2)CC1	·	·	·	·	-15
CCCCC(=O)Nc1nc(-c2ccccn2)cs1	·	·	·	·	50*
SMILES	BoNT-A LC inh2	Anthrax LF inh2	Autofluor counter	BoNT F protease	SSB-PriA inh
O=C(/C=C/c1ccc2c(c1)OCO2)Nc1ccc2c(c1)OCO2	·	·	·	·	7
Cc1ccccc1-c1nc(CN2CCCC(C(=O)NCCCN3CCOCC3)C2)c(C)o1 (stereo unspecified)	0	0	24221*	0	5
O=S(=O)(c1ccc(Cl)cc1)N1CCN=C1SCc1cccc(Cl)c1	0	0	2120	-4	101*
COc1ccc(-c2cc(-c3nnc(COC(=O)CC4CC5CCC4C5)o3)c3ccccc3n2)cc1OC (stereo unspecified)	52*	16	2180	5	-19
CCOC(=O)c1ccccc1NC(=O)COC(=O)c1ccccc1C(=O)N(C)c1ccccc1	?	?	4278	?	-13
CC(NC(=O)c1cccs1)c1ccc2c(c1)OCO2 (stereo unspecified)	0	-1	20040*	-1	-16
Cn1cccc1/C=N\NC(=O)C1COc2ccc(C(C)(C)C)cc2O1 (stereo unspecified)	-2	-2	5553	-8	·
COCC(C)NC(=O)c1ccc(N(C)C)cc1 (stereo unspecified)	-2	-2	17509*	-6	-9
O=C1C=C(NCc2ccccc2)C2(CCCCC2)O1	3	1	22250*	4	-16
CSCC[C@H](NC(=O)OC(C)(C)C)c1nnc(SCC(=O)N(C)C)o1	0	-2	5920	0	-16
O=C(Nc1ccc2c(c1)C(=O)NC2=O)c1ccc([N+](=O)[O-])cc1	·	·	·	·	-2
CCCN1CCCc2cc(CCNS(=O)(=O)c3ccc(OCC)c(C)c3)ccc21	·	·	·	·	56*
O=C(CSc1nnc(-c2ccc(Cl)cc2)n1-c1ccccc1)N/N=C/c1ccccc1C(=O)O	4	-2	4314	41*	·
Cc1ccccc1NC(=O)Cn1cccc1	0	-2	10489	-1	2
Cc1ccc(NC(=O)CN(Cc2ccccc2)S(C)(=O)=O)cc1C	0	1	20638*	-1	-16
Cc1ccccc1NC(=O)CSc1nnc2[nH]c(=O)c(C)c(C)n12	·	·	·	·	-27
Nc1c(C(=O)N2CCCC2)sc(=S)n1Cc1ccccc1	·	·	·	·	20
CN1/C(=C/c2cccc[n+]2CCO)Sc2ccccc21	-3	3	4024	-24	-15
CCCCN1C(=O)C(NC(=O)c2cccnc2)(C(F)(F)F)C2=C1CC(C)(C)CC2=O (stereo unspecified)	2	-2	23010*	3	-16
CCOC(=O)C1CCCN(C(=O)CN2C(=O)c3ccccc3C2=O)C1 (stereo unspecified)	?	-1	20127*	-1	-12
C/C(=N/NC(=O)c1cnccn1)c1ccncc1	0	1	4710	-6	·
CCOC(=O)c1ccc2nc(NC(=O)c3cc(Cl)sc3Cl)sc2c1	·	·	·	·	-1
C[C@H](NC(=O)NCc1cccs1)C(=O)O	3	3	21235*	7	0
Cc1ccc(N(C)S(=O)(=O)c2ccc(C)cc2)cc1	-4	0	24242*	-6	-30
NC(=NOS(=O)(=O)c1ccccc1)c1cccnc1	·	·	·	·	-15
Cc1cc(/C=C2/SC(=S)N(c3cccc(Cl)c3)C2=O)c(C)n1-c1cccnc1	60*	51*	8722	74*	30
Cc1cc(C(=O)Nc2cccc(C(=O)O)c2)c(C)o1	?	0	22853*	3	-13

Source: PubChem (several laboratories)
